Gal4-VP16 FLuc = VP16 counterscreen qHTS for inhibitors of ROR gamma transcriptional activity; Drosophila S2 Gal4-VP16 UAS-luciferase, luminescence, 20 h; Potency, µM (series often up to 53.6 µM), for inactives: at the top dose activity, negative = inhibition, usual class: inhibitors; 310,000 tested, 3.5% active; AID 2546, 2010;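 also: Gal4-VP16 expression switched on by copper sulfate through the metallothionein promoter; potency is read from the fitted curve at half-maximal effect; % is scaled to controls: 0 for no effect and ±100 for the full control effect; nearly all actives have a fitted effect of over 50% in size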
MCF10A rereplic = A quantitative high throughput screen for small molecules that induce DNA re-replication in MCF 10a normal breast cells. MCF 10A DNA re-replication, Hoechst nuclear intensity, 48 h. Potency, µM (doses to about 46.1 µM), for the others: top-dose activity, positive = re-replication, usual class: activators. 350,000 tested, 2.9% active. AID 624296, 2012; also: potency is read from the fitted curve at half-maximal effect; % of control where 0% means no effect; nearly all actives have a fitted effect of over 50% in size
SW480 rereplic = A quantitative high throughput screen for small molecules that induce DNA re-replication in SW480 colon adenocarcinoma cells. 340,000 tested, 1.8% active. SW480 DNA re-replication, Hoechst DNA content imaging, 48 h. Potency, µM (series often up to 46.1 µM), for the others: top-dose re-replication activation, hits mostly activators. AID 624297, 2012; also: potency is read from the fitted curve at half-maximal effect; % of control where 0% means no effect; nearly all actives have a fitted effect of over 55% in size
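Per well, 250 cells were exposed to pinned compound for 48 hr. Nuclear DNA was visualised with Hoechst (40 min, 37 C) and total object intensity recorded by fluorescence scanning.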
RORgamma inh = qHTS for inhibitors of ROR gamma transcriptional activity | Drosophila S2 Gal4-RORgamma UAS-luciferase reporter, 20 h | 310,000 tested, 5.4% active | Nuclear receptor ROR-gamma (Mus musculus), P51450 | Potency, µM (top dose mostly 53.6 µM), inactives show top-dose activity change, negative = inhibition, most hits filed as inhibitors; also: potency is read from the fitted curve at half-maximal effect; % is scaled to controls: 0 for no effect and ±100 for the full control effect; nearly all actives have a fitted effect of over 60% in size
Target sequence (P51450 whole entry, looked up, the tested form may be a part): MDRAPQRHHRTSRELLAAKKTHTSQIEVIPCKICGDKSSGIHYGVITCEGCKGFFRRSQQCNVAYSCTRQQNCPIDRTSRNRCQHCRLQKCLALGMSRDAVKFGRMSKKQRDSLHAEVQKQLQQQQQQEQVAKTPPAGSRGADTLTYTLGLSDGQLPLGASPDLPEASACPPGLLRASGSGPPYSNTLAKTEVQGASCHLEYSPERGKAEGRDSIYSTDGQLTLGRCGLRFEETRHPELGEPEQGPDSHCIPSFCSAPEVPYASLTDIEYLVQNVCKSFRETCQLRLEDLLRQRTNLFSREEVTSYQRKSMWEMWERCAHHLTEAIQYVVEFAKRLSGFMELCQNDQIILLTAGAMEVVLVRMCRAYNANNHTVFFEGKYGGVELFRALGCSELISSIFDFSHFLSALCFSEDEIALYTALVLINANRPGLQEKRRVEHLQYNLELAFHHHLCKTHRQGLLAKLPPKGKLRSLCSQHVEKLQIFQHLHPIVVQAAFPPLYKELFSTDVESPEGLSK
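Luciferase reporter read in Schneider cells carrying Gal4-RORγ (mouse) and UAS-Photinus luciferase; cells given compound 1 h before 700 uM copper sulfate induction, then incubated 20 h at ambient temperature.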
IL1B secr inh = qHTS for Inhibitors of Inflammasome Signaling: IL-1-beta AlphaLISA Primary Screen; THP-1 LPS/ATP IL-1B secretion, AlphaLISA, 16 h; active compounds read low; activity change, % at 57.5 µM; 360,000 tested, 4.7% active; in the data active = activity change below about -50%; inconclusive = mostly about -30% to -49%; also: % is scaled to controls: 0 for no effect and ±100 for the full control effect
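Secreted IL-1B measured by AlphaLISA bead assay after 16 h compound exposure of THP-1 cells; compounds (final up to 57.5 uM) added 1 h before LPS (250 ng/mL) and ATP (1.25 mM) stimulation; lower signal means less secretion.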
* marks the source's active call; other numbers are inactive results; ? = inconclusive; nt = not tested or not shown; ! = repeats disagree; [ ] = dose if it differs, or a comment. Sampled rows, rich in hits. Any-hit rate of the full collection: about 11%. Unless noted, calls follow the shape of the dose curve; as a rule, active = well fitted curve in the direction sought with a large enough effect; inconclusive = small, poorly fitted or top-dose-only effect, or another doubt; inactive = no such curve, though single readings can be large; an effect the other way counts as inactive or inconclusive.

SMILES | Gal4-VP16 FLuc | MCF10A rereplic | SW480 rereplic | RORgamma inh | IL1B secr inh
O=C(Nc1ccccc1F)c1ccc2sc([C@@H]3O[C@H](CO)[C@H](O)[C@H](O)[C@H]3O)nc2c1 | nt | nt | nt | nt | -9.6
CC(NC(=S)NC1CCCCC1)c1ccccc1 (centres undefined) | ? | -1.8% | -0.6% | -17.9%[1.91 µM] | 25.8
CCC(C)Sc1cccc(-c2nc3ccccn3c2NCc2ccccc2)c1 (centres undefined) | nt | 18.4µM* | 1.4% | nt | ?
O=C(NCc1ccc(N2CCCC2=O)cc1)Nc1cccc(Cl)c1 | -13.1% | ? | ? | 6.0% | -60.6*
C[C@H]1[C@@H](OC(=O)CCC(=O)O)OC2OC3(C)CC[C@H]4[C@H](C)CC[C@@H]1[C@@]24OO3 (some centres undefined) | -3.2% | ? | ? | -16.6% | nt
c1ccc(COc2ncnc3c2ncn3CCCNCC(c2ccccc2)c2ccccc2)cc1 | nt | nt | nt | nt | -93.8*
COc1ccc(C(=O)OCC(=O)c2ccc[nH]2)cc1 | nt | -1.2% | 4.4% | nt | -17.2
Cc1ccc(S(=O)(=O)N[C@H](C(=O)NC2CCC(C)CC2)C(C)C)cc1 (some centres undefined) | nt | 2.4% | -11.8% | nt | 20.7
COC(=O)c1ccc(/C=C(\C#N)C(=O)NC(C)c2ccccc2)cc1 (centres undefined) | 4.47µM* | 18.4µM* | ? | 0.501µM* | -97.3*
Cc1cccc2sc(N)nc12 | 6.4% | nt | nt | 4.5% | nt
CCc1cccc(NC(=O)c2ccc3c(=O)n4c(nc3c2)CCCCC4)c1 | ? | 10.2% | -12.1% | 23.8% | -61.4*
O=C(COC(=O)c1ccc(S(=O)(=O)N2CCCCCC2)cc1)NCc1ccc(Cl)cc1 | nt | -3.2% | -28.6% | nt | 5.1
O=C1NCCCC1C(=O)N/N=C/c1cc([N+](=O)[O-])ccc1O (centres undefined) | -9.2% | 8.5% | ? | -42.3% | 83.6
C=CCOC(=O)[C@H](O)[C@@H](O)C(=O)OCC=C | 0.7% | nt | nt | -0.5% | nt
O=C(c1ccccc1)c1cc([N+](=O)[O-])ccc1N1CCCC1 | 5.3% | ? | 11.4% | 29.6% | -12.3
Cc1ccc(S(=O)(=O)N2C[C@@H](C)[C@]3(C2)[C@H](O)[C@H](OC(=O)NCc2ccco2)C[C@H]2C(=O)N(c4ccccc4)C(=O)[C@H]23)cc1 | nt | nt | nt | nt | -8.9
CCn1cc(/C=N/NC(=O)c2cc3c(ccc4ccccc43)o2)c2ccccc21 | ? | ? | ? | 7.08µM* | ?
O=C(/C=C/c1ccco1)NC(=S)Nc1ccc(N2CCCC2)cc1 | 3.16µM* | 20.6µM* | ? | 2µM* | -16.2
N#C/C(=C(/O)COC(=O)CSc1ccc2ccccc2c1)c1nc2ccccc2[nH]1 | 14.1µM* | ? | 27.2% | 7.08µM* | -105.3*
O=C(CN1C(=O)NC2(CCCC2)C1=O)Nc1ccc(F)c([N+](=O)[O-])c1 | 0.7% | 18.2% | 3.4% | -15.9% | -66.4*
O=C(COc1cc(F)ccc1[N+](=O)[O-])NCCN1C(=O)CSC1=O | nt | 1.0% | -6.2% | nt | ?
Cc1cccc(C)c1Nc1c(-c2ccccn2)nc2ccccn12 | -9.4% | ? | ? | 11.2µM* | 32.2
O=C(CCCN1C(=O)/C(=C/c2cccs2)SC1=S)NNC(=O)c1ccccc1O | ? | 2.0% | ? | -34.0%[10 µM] | 0.0
COc1ccc(C2NC(=S)NC3=C2N2CCC3CC2)cc1 (centres undefined) | 0.6% | 1.3% | -5.8% | -2.0% | -11.0
CCOC1=C2CN(S(=O)(=O)c3ccc(C)cc3)C(c3cccc(Cl)c3)CC2NC(c2ccccc2)C1 (centres undefined) | nt | nt | nt | nt | -14.5
SMILES | Gal4-VP16 FLuc | MCF10A rereplic | SW480 rereplic | RORgamma inh | IL1B secr inh
Cc1[nH]c2ccccc2c1C(=O)CCl | 11.2µM* | 10.3µM* | 13µM* | 12.6µM* | -107.3*
CC(=O)Nc1nnc(-c2c(-c3ccccc3Cl)noc2C)o1 | 17.8µM* | -34.8% | -2.3% | 5.01µM* | nt
COc1cc2c(c(OC)c1OC)-c1ccc(SC)c(=O)cc1C(NC(=O)C(F)(F)F)CC2 (centres undefined) | nt | ? | 0.0206µM* | nt | 44.8
Cc1ccccc1C(=O)NC(=S)NC1CCSC1=O (centres undefined) | -19.2% | 1.8% | -2.1% | 11.2µM* | -4.5
O=C(CSc1ccccn1)Nc1ccc(F)c([N+](=O)[O-])c1 | 0.3% | 4.8% | -1.3% | 43.7% | -76.2*
CC(CCC(=O)O)C1CCC2C3CCC4C[C@H](O)CCC4(C)C3CC(=O)C12C (some centres undefined) | 13.2% | -2.7% | -3.4% | 31.8% | -2.1
COCCn1c(/C=C/c2ccccc2)nc2ccccc21 | ? | 4.1% | 26.9% | 11.2µM* | -1.6
C1=Nc2ccccc2CN1c1ccccc1 | -9.8% | 20.9% | -0.9% | 5.4% | 8.3
Nc1cccc(-c2c[nH]c3ncc(-c4cccnc4)cc23)c1 | nt | 57.7% | 10.4% | nt | -55.0*
CCOC(=O)Cc1csc(NC(=S)NC(=O)CC(C)C)n1 | ? | 15.7% | -0.4% | 11.2µM* | 35.9
Cc1ccc(S(=O)(=O)NCc2cc(=O)n(C)c(=O)n2C)cc1C | ? | -0.5% | ? | -2.2% | 15.6
O=C(Nc1nc(-c2ccccc2)c(-c2ccccc2)o1)c1ccc(F)cc1 | 2.82µM* | ? | 4.3%[9.22 µM] | 1.41µM* | 10.1
C[C@@H]1CN([C@@H](C)CO)C(=O)CCCn2cc(nn2)CO[C@H]1CN(C)S(=O)(=O)c1ccc(C#N)cc1 | nt | nt | nt | nt | -1.8
Cc1cc(NC(=O)CSc2n[nH]c(-c3ccc(Cl)cc3Cl)n2)no1 | nt | -6.4% | 3.5% | nt | 5.7
CC(C)C1N=C(c2ccc3c(c2)OCO3)CC(c2ccccc2O)N1 (centres undefined) | -1.5% | 20.6µM* | ? | -27.0% | -18.6
CC1(c2ccc(Cl)cc2)NC(=S)N2C1NC(=S)N2c1ccccc1 (centres undefined) | -0.7% | -4.8% | -3.2% | -18.5% | ?
COC(=O)C1=CN(c2cccc(C(F)(F)F)c2)C=C(C(=O)OC)C1c1ccc(O)c(OC)c1 | 9.3% | ? | ? | 18.5% | -50.9*
CCOC(=O)C1=C(COC(=O)c2ccc3ccccc3c2O)NC(=O)NC1C (centres undefined) | nt | -1.7% | -14.6% | nt | -12.3
CC1CN(c2nn3c(=O)c4ccccc4nc3c3ccccc23)CC(C)O1 (centres undefined) | -17.0% | -8.7% | -15.2% | 17.9% | -63.2*
Cc1cccc(NC(=S)NC(C)C(c2cccs2)N2CCN(C)CC2)c1C (centres undefined) | -8.9% | 3.3% | ? | ? | -2.5
Cc1cc(C)n(-c2nnc(NCc3ccc(Cl)cc3)nn2)n1 | 3.8% | 18.7% | 11.6µM* | ? | 20.3
